In the library only some 6.8% were active in any assay of this set; here they are far more common.
KB-V1 MDR tox: KB-V1 MDR subline cytotoxicity; KB-V1 MDR cells viability, CellTiter-Glo, 72 h; Potency, µM (top dose mostly 46.1 µM), actives largely listed as cytotoxic; hit rate 3.4% among 400,000; further: nearly all actives have a fitted effect of over 60% in size
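Cytotoxicity toward P-gp-expressing KB-V1 cells was determined as loss of CellTiter-Glo luminescence after 72 h at 37 degrees C. Compounds were tested in quantitative HTS format across a concentration range, with curves fitted to normalized data.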
KB-3-1 tox: KB-3-1 parental cell cytotoxicity; KB-3-1 viability, CellTiter-Glo ATP luminescence, 72 h; Potency, µM (doses to about 46.1 µM), hits mostly cytotoxic; hit rate 1.4% among 400,000; AID 1347075; further: nearly all actives have a fitted effect of over 60% in size
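72 h, 37 °C compound treatment of KB-3-1 parental cells; CellTiter-Glo added, 10 min, luminescence read. Data corrected against DMSO-only plates and normalized before curve fitting.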
PINK1 modulator: PINK1 expression modulation. Potency, µM (top dose mostly 76.6 µM), most hits filed as activators. hit rate 0.2% among 410,000. PINK1 immunofluorescence, high-content cytometry, 24 h. AID 624263; active means well fitted activation curve with a large enough effect; inconclusive means small, poorly fitted or top-dose-only effect; cell line not stated here; further: nearly all actives have a fitted effect of over 65% in size
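Measures PINK1 amount and localization on or inside mitochondria by immunofluorescence. Stable cells get compounds at 5 concentrations for 24 hours before fixation and staining; CCCP controls included.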
SW480 rerep: induces DNA re-replication in SW480 colon adenocarcinoma cells. SW480 DNA re-replication, Hoechst DNA content imaging, 48 h. Potency, µM (series often up to 46.1 µM), most hits filed as activators. hit rate 1.8% among 340,000. AID 624297; further: nearly all actives have a fitted effect of over 55% in size
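Quantitative HTS format with DMSO vehicle controls; 48 hr drug incubation at 37 C, then 40 min Hoechst staining and scanning imager measurement at 405 nm excitation.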
MCF10A rerep: inducers of DNA re-replication in MCF 10A breast cells | AID 624296 | MCF 10A DNA re-replication, Hoechst nuclear intensity, 48 h | Potency, µM (highest dose often 46.1 µM), most hits filed as activators | hit rate 2.9% among 350,000; further: nearly all actives have a fitted effect of over 50% in size
PTAP TSG101 blk: blocks PTAP/TSG101 interaction to inhibit HIV-1 budding; Q99816; AID 493005; Potency, µM (titrated, usually from 115 µM), hits mostly inhibitors; 340,000 tested, under 10 active; Fluorescence polarization, FITC-PTAP peptide / Tsg101 binding; active means well fitted inhibition curve with a large enough effect in the main read-out, with a control signal flat, not every such curve was filed as active; inconclusive means small, poorly fitted or top-dose-only effect, or effect the other way, or a change in a side signal; inactive means no such curve, though single readings can be large or run the other way
Target sequence (Q99816 whole entry, looked up): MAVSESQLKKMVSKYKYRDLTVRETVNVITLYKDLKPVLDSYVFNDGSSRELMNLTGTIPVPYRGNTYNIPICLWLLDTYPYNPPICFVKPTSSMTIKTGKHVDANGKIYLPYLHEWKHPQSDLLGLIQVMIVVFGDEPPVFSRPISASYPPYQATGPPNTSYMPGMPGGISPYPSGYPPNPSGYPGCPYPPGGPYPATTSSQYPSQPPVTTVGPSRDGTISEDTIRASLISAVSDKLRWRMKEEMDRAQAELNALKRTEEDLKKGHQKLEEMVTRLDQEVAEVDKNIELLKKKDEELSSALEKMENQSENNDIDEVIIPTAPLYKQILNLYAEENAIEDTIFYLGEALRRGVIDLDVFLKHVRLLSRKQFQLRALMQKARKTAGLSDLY
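Fluorescence polarization binding of Tsg101 binding domain (10 uM final) to FITC-labeled PTAP peptide (50 nM final) in HEPES pH 7.5 buffer with NaCl, Tween 20, EDTA, TCEP. Compounds added before peptide; binding 20 min at RT.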
Large screens that a line does not name were inactive. Unless noted, the call rests on the fitted dose curve; in most records, active means well fitted curve in the direction sought with a large enough effect; inconclusive means small, poorly fitted or top-dose-only effect, or another doubt; inactive means no such curve, though single readings can be large; an effect the other way counts as inactive or inconclusive.

C=CCc1cccc(/C=N/NC(=O)C(C)Nc2ccc(C)cc2)c1O (stereo not given)	KB-V1 MDR tox 21µM, KB-3-1 tox inconclusive, SW480 rerep 16µM, MCF10A rerep inconclusive
Cc1cc(NC(=O)Cn2cnc3sc(C)c(C)c3c2=O)no1	none
CC1=CC(C)(C)N(C(=O)CCl)c2cc(C)ccc21	none
O=C(CCl)N1c2ccccc2Sc2c1ccc1ccccc21	KB-V1 MDR tox inconclusive, KB-3-1 tox inconclusive, SW480 rerep inconclusive, MCF10A rerep 18.4µM
O=C(Nc1ccc2nc(-c3ccccc3)[nH]c2c1)c1ccco1	KB-3-1 tox inconclusive
COc1c(C)cccc1C(=O)Nc1ccc(Cl)c(-c2nc3cc(C)ccc3o2)c1	none (no result: SW480 rerep, MCF10A rerep, PTAP TSG101 blk)
CN(C)C(CNc1ncnc2sccc12)c1cccs1 (stereo not given)	KB-V1 MDR tox inconclusive, MCF10A rerep inconclusive
Cc1ccc(Sc2cc(C(=O)NCCN(C)C)c3ccccc3n2)cc1	none
COc1ccc(C2=Nc3ccccc3N(C(=O)c3ccc(C)cc3)C2C(=O)NCc2ccccc2)cc1 (stereo not given)	KB-V1 MDR tox inconclusive (no result: PINK1 modulator, SW480 rerep, MCF10A rerep, PTAP TSG101 blk)
CC(C(=O)NCc1ccccc1F)n1ccc2cc(S(=O)(=O)N3CCCC3)ccc21 (stereo not given)	none (no result: SW480 rerep, MCF10A rerep, PTAP TSG101 blk)
O=C(Nc1ccc(-c2cscn2)cc1)C1CCCN(Cc2ccccc2)C1 (stereo not given)	KB-3-1 tox inconclusive, SW480 rerep 29.1µM, MCF10A rerep inconclusive
Cc1ccc2c(c1C)-c1c(ccc(C)c1C)C(=O)C2=O	KB-V1 MDR tox 0.651µM, KB-3-1 tox 3.26µM, SW480 rerep 3.26µM, MCF10A rerep 4.11µM
C[C@@H](NC(c1ccc(F)cc1)c1ccc2cccnc2c1O)c1ccccc1 (stereo not given in full)	KB-3-1 tox inconclusive (no result: PINK1 modulator, SW480 rerep, MCF10A rerep, PTAP TSG101 blk)
Cc1ccc(Nc2cc(C)nn2-c2nc(C)cc(=O)[nH]2)cc1	KB-V1 MDR tox inconclusive, KB-3-1 tox 1.4µM, SW480 rerep inconclusive, MCF10A rerep inconclusive
Cc1ccc2c(CC(=O)N3CCOc4ccc(CN5CCOCC5)cc4C3)cc(=O)oc2c1	none (no result: KB-V1 MDR tox, KB-3-1 tox, SW480 rerep, MCF10A rerep, PTAP TSG101 blk)
CSc1ccc(Cn2c(C)c(C(=O)NCc3ccc4c(c3)OCCO4)sc2=O)cc1	KB-V1 MDR tox 18.4µM (no result: SW480 rerep, MCF10A rerep, PTAP TSG101 blk)
CO[C@H]1[C@H](NC(=O)c2ccsc2)c2ccccc2C12CCN(Cc1cccc3ncccc13)CC2	none (no result: KB-V1 MDR tox, KB-3-1 tox, SW480 rerep, MCF10A rerep, PTAP TSG101 blk)
c1ccc(-c2c(-c3ccccc3)n(Cc3ccco3)c3ncnc(NCCCn4ccnc4)c23)cc1	KB-V1 MDR tox inconclusive, KB-3-1 tox inconclusive, MCF10A rerep inconclusive
Cc1cc(C)c2[nH]c(=O)c(CN(Cc3ccco3)C(=S)NCC3CCCO3)cc2c1 (stereo not given)	none
N#CC(C#N)=c1ccc2c(c1)N1C3=C(CCCC3)CC3CCCCC31N=2 (stereo not given)	KB-V1 MDR tox inconclusive, KB-3-1 tox inconclusive, PINK1 modulator inconclusive
COc1ccc(S(=O)(=O)Oc2ccc3ccccc3c2)cc1	KB-V1 MDR tox 16µM, KB-3-1 tox inconclusive, SW480 rerep inconclusive, MCF10A rerep inconclusive
Cc1oc(-c2ccccc2)nc1CSc1nnc(C)n2c1cc1sccc12	none (no result: KB-V1 MDR tox, KB-3-1 tox, SW480 rerep, MCF10A rerep, PTAP TSG101 blk)
CCc1ccccc1NNC(=O)c1snnc1C	SW480 rerep 12µM, MCF10A rerep inconclusive
CCC1CCCCN1C(=O)Cn1c(=O)n(CC2CCC(C(=O)NC)CC2)c(=O)c2sccc21 (stereo not given)	none (no result: SW480 rerep, MCF10A rerep, PTAP TSG101 blk)
CC(=O)CSc1nc(N)c(C#N)c(-c2cccs2)c1C#N	KB-V1 MDR tox 18µM, MCF10A rerep inconclusive
COCCN1Cc2cccc(C(=O)Nc3cccc(-c4nc5ccccc5[nH]4)c3)c2C1=O	KB-V1 MDR tox 10.3µM, KB-3-1 tox inconclusive, MCF10A rerep inconclusive
CCN1C(=O)/C(=C\C=C\c2ccccc2[N+](=O)[O-])SC1=S	KB-V1 MDR tox inconclusive, KB-3-1 tox inconclusive, SW480 rerep inconclusive, MCF10A rerep 4.1µM
CCc1ccc(-c2csc3[n+]2CCN3C(C)=O)cc1	SW480 rerep 2.31µM, MCF10A rerep inconclusive
CCCCCCc1cc2cc(-c3nnc(-c4ccc(C)cc4)o3)c(=O)oc2cc1O	none (no result: SW480 rerep, MCF10A rerep, PTAP TSG101 blk)
